Only some compounds are listed: those with a hit (about 6.5% of all), similar ones and a draw of the others.
IL-1B inflam inh – blocks inflammasome-driven IL-1 beta release. 360,000 tested, 4.7% active. THP-1 LPS/ATP IL-1B secretion, AlphaLISA, 16 h; stronger effect = lower value. activity change, % at 57.5 µM. AID 743279; in the data active means activity change below about -50%; inconclusive means mostly about -30% to -49%; further: on the % scale 0 is the no-effect control and ±100 the full control effect
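THP-1 cells pretreated 1 hr with compounds (up to 57.5 uM final), then stimulated with LPS (250 ng/mL final) plus ATP (1.25 mM final); secreted IL-1B measured by AlphaLISA after 16 hr, decreased signal indicating inhibition.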
HepG2 viability – counter-screen for TGF-b inhibitors: cytotoxicity in HepG2 cells | HepG2 CAGA-GFP viability, ATP luminescence, 18 h | Potency, µM (series often up to 46.1 µM), inactives show at the highest dose activity change, negative = cytotoxicity, hits mostly cytotoxic | 410,000 tested, 0.76% active; further: potency means the concentration at half of the fitted maximal effect
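HepG2 CAGA-GFP cells (1000/well, DMEM with 1% FBS) received compound, then TGF-beta at 500 pg/mL final, and were incubated 18 hours at 37 degrees C. Viability was read by CellTiter-Glo luminescence. Media-only wells were set as complete cell-killing and DMSO as no toxicity.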
Giardia killer – Giardia lamblia killing; Giardia lamblia trophozoite viability; activity change, % at 7.66 µM, hits read low; 340,000 tested, 0.15% active; AID 540267; in the data active means activity change below about -80%; inconclusive means between about -30% and that limit;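 further: parasites exposed to compound for two days anaerobically before the ATP read; on the % scale 0 is the no-effect control and ±100 the full control effect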
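Viability, read as ATP luminescence: trophozoites at 100 cells/well, compound added, 48 hrs anaerobic at 37 deg C, then 15-30 min room-temperature development before reading.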
HT1080-NT tox – kills 2HG-producing HT-1080-NT fibrosarcoma cells | HT-1080-NT fibrosarcoma viability, CellTiter-Glo ATP luminescence, 48 h | Potency, µM (highest dose often 46.1 µM), for the others: at the highest dose activity, negative = less viability, actives largely listed as cytotoxic | 360,000 tested, 1.6% active;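 further: NT is the 2HG producing partner of a matched IDH1 knockdown line; potency means the concentration at half of the fitted maximal effect; 0% = DMSO-treated cells and -100% = media-only wells without cells; nearly all actives have a fitted effect of over 55% in size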
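750 cells/well, RPMI + 5% FBS; 2 h settle, compound pin-transfer, 48 h at 37 degrees C. CellTiter-Glo 10 min RT, luminescence. Normalized to DMSO and media-only wells.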
HT1080 IDH1KD tx – kills HT-1080 cells with IDH1 knockdown; Potency, µM (titrated, usually from 46.1 µM), inactives show at the top dose activity, negative = toxicity, most hits filed as cytotoxic; HT-1080 IDH1 knockdown viability, ATP luminescence, 48 h; 360,000 tested, 2% active; AID 686971;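 further: potency means the concentration at half of the fitted maximal effect; 0% = DMSO wells and -100% = cell-free medium wells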
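% activity derives from luminescence (CellTiter-Glo), normalised to DMSO and no-cell wells. HT-1080-IDH1KD cells, 750/well, had 48 h compound exposure at 37 °C.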
TGFb inhibitor – inhibitors of TGF-b signaling; 410,000 tested, 1.2% active; HepG2 CAGA-GFP TGF-b/SMAD3 reporter, GFP fluorescence, 18 h; TGF-beta stimulated, 500 pg/mL final; Potency, µM (titrated, usually from 46.1 µM), for the others: at the highest dose activity, negative = inhibition, actives largely listed as inhibitors; AID 588855; further: potency means the concentration at half of the fitted maximal effect; on the % scale 0 is the no-effect control and ±100 the full control effect; nearly all actives have a fitted effect of over 65% in size
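HEPG2 CAGA-GFP, 1000 cells/well; 2 h settle, 37 C; cpd via pin tool; TGF-b 500 pg/mL final; 18 h, 37 C; GFP imaging ex488/em500-530; %Activity normalised to -TGF-b and +DMSO controls; CRC fit, curve class.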
* marks the source's active call; other numbers are inactive results; u = inconclusive; x = no result shown. Unless noted, the call rests on the fitted dose curve; in most records, active means well fitted curve in the direction sought with a large enough effect; inconclusive means small, poorly fitted or top-dose-only effect, or another doubt; inactive means no such curve, though single readings can be large; an effect the other way counts as inactive or inconclusive.

SMILES	IL-1B inflam inh	HepG2 viability	Giardia killer	HT1080-NT tox	HT1080 IDH1KD tx	TGFb inhibitor
COc1cc(C(=O)Nc2ccc(C)cc2)c2ccccc2n1	104.3	-2.8%	12.4	u	0.517µM*	-29.8%
O=C(O)C1CCN(c2nc(-c3ccccc3)nc3c2oc2ccccc23)CC1	7.1	-4.6%	3.7	-24.2%	-19.5%	-1.9%
Fc1cc(NC(=S)NCc2ccc(CNC(=S)Nc3ccc(Cl)c(F)c3)cc2)ccc1Cl	21.1	2.82µM*	-2.1	-25.6%	-22.3%	u
Nc1ccc2c(c1)C(=O)c1cc(N)c(Cl)cc1-2	-27.9	-6.3%	16.5	u	-20.1%	0.0%
O=Nc1nc2ncccn2c1-c1ccccc1	-83.6*	11.9%	3.9	-1.4%	11.6µM*	-7.3%
Cc1ccc(NC(=O)N2CCCCCC2)cc1C	-0.5	-6.6%	48.0	24.2%	18.2%	36.1%
COc1ccc(S(=O)(=O)/N=C2/NC(=O)/C(=C/c3ccco3)S2)cc1	0.0	-25.7%	-1.3	6.8%	-0.2%	-5.3%
COc1ccccc1COc1cccn2c(N(C)C(=O)CCC3CCCC3)c(C)nc12	-21.1	-34.4%	x	u	u	-16.6%
CN(C)CCN1C(=O)C(=O)/C(=C(/O)c2ccc(S(=O)(=O)N3CCOCC3)cc2)C1c1ccc(F)cc1 (stereo unspecified)	8.0	12.6µM*	-3.0	8.2%	9.1%	-4.2%
Cc1noc(C)c1S(=O)(=O)Nc1ccc2c(c1)CC(=O)N([C@H](C)CO)C[C@H](C)[C@@H](CN(C)CC1CC1)O2	-1.5	-4.3%	-4.2	3.1%	4.3%	8.9%
CS(=O)(=O)c1ccc(Nc2nc(C(N)Cc3ccc(Cl)cc3)cs2)cc1 (stereo unspecified)	u	-33.0%	x	14.6µM*	u	u
COc1ccc(OC)c(NS(=O)(=O)c2ccc(NC(=O)C3COc4ccccc4O3)cc2)c1 (stereo unspecified)	-68.3*	-19.0%	-13.0	u	u	u
O=C1C=C(c2ccc(O)cc2)C[C@@H](c2ccc(Cl)cc2)C1	-75.4*	-7.4%	5.8	-9.3%	-18.1%	-13.3%
Cc1ccsc1/C=N/NC(=O)CN1CCN(S(=O)(=O)c2ccc(Br)cc2)CC1	0.0	-18.5%	-11.7	1.3%	-0.7%	0.0%
CCS(=O)(=O)c1ncc(Cl)c(C(=O)N(Cc2ccccc2)Cc2ccco2)n1	x	5.62µM*	x	x	x	u
CCCCc1ccc(NC(=S)NCc2ccc(OC)cc2)cc1	-9.0	-39.9%	-20.3	-14.1%	u	10µM*
COc1cc2c(cc1NC(=O)COC(=O)[C@@H](NS(=O)(=O)c1cccc(Cl)c1)C(C)C)oc1ccccc12	0.0	-36.1%	11.2	-6.9%	-18.6%	u
CC(C)(C)C(=O)Nc1ccc(C(=O)COC(=O)c2ccccn2)cc1	0.0	0.1%	-16.0	4.6%	5.5%	-2.7%
COc1cccc(NS(=O)(=O)c2cc(-c3cnc(C4CC4)o3)ccc2C)c1	x	-26.8%	x	x	x	2µM*
S=C(NN=C(c1ccccc1)c1ccccn1)N(Cc1ccccn1)Cc1ccccn1	-58.5*	-85.3%	-4.9	16.4µM*	8.2µM*	u
COC(=O)[C@@]12C[C@@H](CC(=O)N3CCN(C(=O)c4ccco4)CC3)C(=O)N(Cc3cccc4ccccc34)C1=CCC(C)(C)C2	u	x	x	u	20.6µM*	x
C=CCNC(=O)/C(C#N)=C/c1ccccc1Cl	-58.2*	-1.6%	-9.8	-17.6%	3.1%	-1.3%
CCCCCCN1CC(=O)N2Cc3[nH]c4ccccc4c3C[C@H]2C1=O	-58.4*	0.0%	0.4	-3.4%	-0.3%	-6.3%
Cc1cn(-c2cc(NC(=O)c3ccc(C)c(NC(=O)c4cccc(-c5cn[nH]c(=O)c5)c4)c3)cc(C(F)(F)F)c2)cn1	-94.3*	-31.6%	-12.5	0.0%	0.0%	-1.6%
c1cncc(-c2nc(NCC3CCCO3)c3ccccc3n2)c1 (stereo unspecified)	-0.6	-38.5%	5.5	-10.6%	-0.8%	-2.4%
SMILES	IL-1B inflam inh	HepG2 viability	Giardia killer	HT1080-NT tox	HT1080 IDH1KD tx	TGFb inhibitor
O=C(Nc1ccccc1)Nc1cc(Cl)cc(Cl)c1	-82.5*	-82.1%	-16.6	16.4µM*	14.6µM*	15.8µM*
C/C=C1\COC(C(=O)NCCN2CCCC2)(C(F)(F)F)C=C1C=C1CCCCC1 (stereo unspecified)	-77.5*	-82.4%	32.2	-9.1%	-13.2%	u
Cc1cccc2nc(-c3cccnc3)c(Nc3ccccc3)n12	u	-40.6%	-3.1	-5.1%	-7.4%	u
O=C(CN1CCCCCCC1)N/N=C/c1ccc([N+](=O)[O-])o1	-12.0	20µM*	u	-13.8%	-29.5%	12.6µM*
COc1ccccc1-c1cc(C(F)(F)F)nc(S(=O)(=O)CCCC(=O)Nc2cc(Br)ccc2O)n1	x	-28.3%	x	x	x	-26.8%
CCCCn1c(N)c(N(CCC(C)C)C(=O)COC(=O)c2sccc2C)c(=O)[nH]c1=O	-22.0	-0.9%	9.2	-3.7%	-2.7%	9.9%
Cc1ccccc1OCC(=O)Nc1sc2c(c1C#N)CC(C)(C)NC2(C)C	-10.3	-24.7%	-12.7	23.1µM*	u	0.0%
COc1ccccc1N1CCN(S(=O)(=O)c2cccc(F)c2)CC1	10.4	0.4%	7.0	8.1%	3.6%	6.5%
NC(=S)Nc1ccc2cn[nH]c2c1	2.0	-1.1%	0.8	-9.1%	-1.7%	-4.2%
Cc1cccc(COC[C@H](Cc2ccccc2)N2CCN(C(=O)c3ccc(Cl)c(Cl)c3)CCC2=O)c1	-65.3*	x	x	u	16.4µM*	x
CO[C@H]1C=CO[C@@]2(C)Oc3c(C)c(O)c4c(O)c(c(C=NN5CCN(C)CC5)c(O)c4c3C2=O)NC(=O)C(C)=CC=C[C@H](C)[C@H](O)[C@@H](C)[C@@H](O)[C@@H](C)[C@H](OC(C)=O)[C@@H]1C	-9.0	-14.8%	-4.1	-15.6%	-16.0%	-26.3%
CCN(CC(=O)Nc1ccc(NC(C)=O)cc1)C(=O)/C=C/c1cn(-c2ccccc2)nc1-c1ccc(C)cc1	u	18.0%	-17.8	-26.9%	-24.3%	-27.0%
O=C(CCS(=O)(=O)c1ccc2c(c1)NC(=O)CS2)NCCc1ccc(Cl)cc1	0.0	4.8%	-10.9	-0.8%	-16.4%	8.4%
Cc1ccc(/C=C(\C#N)C(=O)N2CCCC2)c(C)c1	-86.5*	-19.1%	-6.1	-0.1%	u	11.6%
Cc1ccccc1C(=O)NC=C1C(=O)OC(C)(C)OC1=O	-14.4	-22.3%	4.7	-5.2%	8.3%	-15.3%
COc1cc(/C=N\NC(=O)C2COc3ccccc3O2)cc(OC)c1O (stereo unspecified)	-70.8*	-15.3%	-12.2	-3.4%	-2.5%	2.5%
COc1ccc2[nH]c(CN3CCN(C(C)C)C(CCO)C3)c(C)c2c1 (stereo unspecified)	-2.5	6.0%	7.7	6.1%	10.3%	10.6%

From PubChem
